# Sampled rows, rich in hits. Any-hit rate of the full collection: about 5.6%.
# PKM2 act = PKM2 (human) enzyme activation | P14618 | purified PKM2, Kinase-Glo ATP luminescence, activation; response scale: 0% is enzyme alone, no compound | Potency, µM (highest dose often 57.5 µM), without a hit: top-dose activation, hits mostly activators | 260,000 tested, 0.34% active | AID 1631; note: potency is the fitted concentration of half-maximal effect; nearly all actives have a fitted effect of over 55% in size
#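 hPK-M2, >95% pure; 0.1 mM ADP / 0.5 mM PEP final; imidazole pH7.2 buffer w/ 7 mM MgCl2, 50 mM KCl; 1 h RT; Kinase-Glo lum. Intermediate enzyme activity for dual inhibitor/activator qHTS.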
# RORg inh = ROR gamma (mouse) transcription inhibition; Potency, µM (series often up to 53.6 µM), for the others: at the highest dose activity change, negative = inhibition, actives largely listed as inhibitors; 310,000 tested, 5.4% active; P51450; Drosophila S2 Gal4-RORgamma UAS-luciferase reporter, 20 h; note: potency is the fitted concentration of half-maximal effect; nearly all actives have a fitted effect of over 60% in size
# Target sequence (P51450 whole entry, looked up, the tested form may be a part): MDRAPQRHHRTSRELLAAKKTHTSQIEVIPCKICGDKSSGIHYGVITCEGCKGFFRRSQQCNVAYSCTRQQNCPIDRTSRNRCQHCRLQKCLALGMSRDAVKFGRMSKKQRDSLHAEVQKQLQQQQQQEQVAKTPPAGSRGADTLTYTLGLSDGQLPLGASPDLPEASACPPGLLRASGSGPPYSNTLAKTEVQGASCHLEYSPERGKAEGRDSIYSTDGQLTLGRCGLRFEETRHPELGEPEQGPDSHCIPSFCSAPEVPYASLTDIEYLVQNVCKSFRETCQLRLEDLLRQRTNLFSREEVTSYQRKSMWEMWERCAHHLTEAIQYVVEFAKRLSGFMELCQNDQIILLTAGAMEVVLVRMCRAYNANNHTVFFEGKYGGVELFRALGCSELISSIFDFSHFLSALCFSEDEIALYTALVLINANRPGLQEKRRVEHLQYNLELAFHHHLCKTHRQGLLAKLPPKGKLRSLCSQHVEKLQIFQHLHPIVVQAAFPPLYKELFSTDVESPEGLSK
#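 Schneider cells (Drosophila), stable Gal4 DBD–ROR gamma + UAS-luc; 1 hr cmpd preincubation; Cu2+ induction 700 uM final; 20 hr ambient; luminescence.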
# CtBP-E1A inh = inhibitors of CtBP/E1A interaction | activity change, % (concentration not given with the values) | AlphaScreen GST-E1A/His-CtBP binding, 1536-well; stronger effect = lower value | AID 651724 | 340,000 tested, 0.49% active; in the data active = activity change below about -65%; inconclusive = mostly about -30% to -63%
#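 AlphaScreen with 125 nM GST-E1A and 125 nM His-CtBP (5X stocks) in Tris pH 8.0, 300 mM NaCl, BSA, Tween 20, TCEP. Compounds preincubated 2 h at 37 deg C, then glutathione donor/nickel acceptor beads added for 1 h at 37 deg C in dark.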
# Six1-Eya2 inh = inhibitors of human Six1/Eya2 interaction; activity change, % (test concentration not listed); 360,000 tested, 0.56% active; AID 651725; Q15475+O00167; AlphaScreen GST-Six1/His-Eya2 binding, biochemical; stronger effect = lower value; in the data active = activity change below about -65%; inconclusive = mostly about -30% to -63%
#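 AlphaScreen luminescence read after one hour at 37 °C in darkness. Pin-transferred compounds met GST-Six1 and His-Eya2 protein (5X stock 250 nM/500 nM) plus glutathione donor and Ni-chelate acceptor beads (5X, 50 ug/mL).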
# Gal4-VP16 FLuc = Gal4-VP16 reporter inhibition counter-screen; Drosophila S2 Gal4-VP16 UAS-luciferase, luminescence, 20 h; Potency, µM (series often up to 53.6 µM), for inactives: top-dose activity, negative = inhibition, actives largely listed as inhibitors; 310,000 tested, 3.5% active; AID 2546;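 note: Gal4-VP16 expression switched on by copper sulfate through the metallothionein promoter; potency is the fitted concentration of half-maximal effect; nearly all actives have a fitted effect of over 50% in size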
# An asterisk follows results filed as active; ? = inconclusive; . = no result shown; [ ] = another dose, or the depositor's remark. Unless noted, calls come from the whole dose curve; as a rule, active = well fitted curve in the direction sought with a large enough effect; inconclusive = small, poorly fitted or top-dose-only effect, or another doubt; inactive = no such curve, though single readings can be large; an effect the other way counts as inactive or inconclusive. % is set by controls: 0 for no effect and ±100 for the full control effect.
SMILES,PKM2 act,RORg inh,CtBP-E1A inh,Six1-Eya2 inh,Gal4-VP16 FLuc
Cc1nc(-c2ccccn2)nc(SCC(=O)c2ccc(F)cc2)c1Cl,2.4%,3.55µM*,-10.1,0.2,?
O=[N+]([O-])c1cc(CN2CCCC2)c2cccnc2c1O,1.2%,?,-1.0,-79.3*,?
COc1ccc(/C=C/C(=O)c2nc3ccccc3n2CC(=O)c2ccc(OC)cc2)cc1,2.9%,10µM*,-9.4,-8.5,-8.0%
O=c1ccc(-c2ccc([N+](=O)[O-])cc2)nn1-c1ccccc1,6.6%,33.6%,3.4,-2.2,-7.0%
Cc1nnc(NC(=O)C23CC4CC(C)(CC(C)(C4)C2)C3)s1,.,.,6.7,-5.3,.
CCc1ccc2oc(-c3cc(N)cc(C)c3O)nc2c1,-22.6%,?,-23.0,0.0,8.91µM*
CCn1cc(C=C2C(=O)c3ccccc3C2=O)c2ccccc21,1.5%,15.2%,1.1,1.6,6.8%
O=C(N/N=C/c1cc2c(cc1[N+](=O)[O-])OCO2)c1ccc2c(c1)OCO2,.,17.5%,0.7,-11.6,2.1%
CC1=C(SCCC#N)S/C(=C2\SC(C)=C(SCCC#N)S2)S1,-16.2%,?,-4.6,-78.0*,?
Cc1ccc2nc(-c3ccncc3)cc(-c3ccccc3)c2c1,2.4%,?,-9.8,-4.7,-19.4%
O=C(CSc1nc2ccccc2s1)N/N=C/c1ccco1,-1.0%,-34.8%,-9.4,1.2,23.7%
CC(=O)c1cccc(NC(=S)NC(=O)c2ccccc2)c1,0.2%,8.91µM*,-8.3,0.6,?
Cc1cccc(N2C(=O)CC(Cn3nc(C)cc3C)C2=O)c1 (stereo not drawn),0.2%,-0.8%,.,-2.9,2.8%
CCc1nnc(NC(=O)c2ccc(S(=O)(=O)N(C)Cc3ccccc3)cc2)o1,0.5%,0.126µM*,?,-18.4,?
Cc1[nH]c(=S)c(C#N)c(C)c1CCC#N,3.3%,14.1µM*,-1.3,-14.2,-15.7%
COc1ccc(Cl)cc1NS(=O)(=O)c1cccc(C(=O)NCC(c2ccco2)N(C)C)c1 (stereo not drawn),0.8%,-0.5%,0.8,-8.7,-9.8%
C/C(=N\NC(=O)c1cccc(C)c1O)c1ccc(NC(=O)Cc2ccccc2)cc1,.,11.2µM*,2.2,-8.7,?
O=C(NNC(=O)C12CC3CC(CC(C3)C1)C2)c1cnccn1,1.1%,?,1.1,-3.6,?
O=C(N/N=C/c1ccc(N2CCOCC2)cc1)c1ccncc1,.,.,17.2,-6.3,.
COc1cc2[nH]c(=O)n(CCC(=O)NCCC(C)C)c(=O)c2cc1OC,-0.2%,9.7%,0.3,-2.6,-8.2%
O=C(COC(=O)c1cccc(OC(F)F)c1)Nc1cccc(S(=O)(=O)N2CCCC2)c1,.,.,-6.8,-3.5,.
CCCC(=O)NC(=S)Nc1cccc(NC(=O)c2ccc(Cl)cc2Cl)c1,0.7%,10µM*,1.3,0.2,?
Cn1c(NC(=O)c2ccc(F)cc2)nc2ccccc21,-11.3%,0.447µM*,5.0,-6.3,1.26µM*
CCOc1ccc(NC(=O)CCc2c(C)nn(-c3ccc(N4CCCCC4)nn3)c2C)cc1,.,-1.2%,2.0,-0.2,2.9%
O=C(COC(=O)/C=C/c1cccc(Cl)c1Cl)Nc1ccc2[nH]c(=O)[nH]c2c1,.,.,?,-7.1,.
SMILES,PKM2 act,RORg inh,CtBP-E1A inh,Six1-Eya2 inh,Gal4-VP16 FLuc
S=c1[nH]nc(-c2ccc(Cl)cc2)n1-c1ccc2c(c1)OCCO2,-12.4%,3.16µM*,-5.9,1.3,7.08µM*
CC1=C(C(=O)OCc2ccccc2)C(c2ccc([N+](=O)[O-])cc2)NC(=O)N1CCCCCC(=O)O (stereo not drawn),2.1%,10µM*,-0.8,-10.0,17.6%
COCCn1c(SCC(=O)N2CCCCCC2)nnc1-c1ccco1,.,-14.6%,2.4,11.0,-0.5%
CC(C)CNC(=O)c1cccc(NC(=O)c2ccc3c(c2)C(=O)N(C)C3=O)c1,9.9%,25.7%,.,-5.5,-3.5%
Cc1cc(C)c(NC(=O)COC(=O)c2cccc3c2C(=O)c2ccccc2C3=O)c(C)c1,1.5%,-10.2%,?,?,-15.3%
CC(C)(C)c1ccc(/C=N/NC(=O)c2ccccn2)cc1,-12.6%,10µM*,2.9,0.4,-23.8%
O=S(=O)(c1ccc(NC(=S)NC23CC4CC(CC(C4)C2)C3)cc1)N1CCCCC1,.,.,1.8,2.8,.
CC(C)n1[nH]c2ccccc2c1=O,.,.,1.3,-6.5,.
CC(C)COc1ccc(C(=O)CCN2CCCCC2)cc1,6.1%,7.08µM*,4.4,-1.9,11.2µM*
C=CCn1c(O)c(N=NC(=S)Nc2ccccc2C)c2cc(S(=O)(=O)N3CCOCC3)ccc21,-9.6%,0.501µM*,-18.1,-10.7,2µM*
Cc1[nH]n2c(=O)c3c(nc2c1-c1ccc(F)cc1)CCCC3,3.0%,-20.2%,-8.2,-6.3,1.7%
COc1ccc(OC)c(NC(=O)CSc2nc3nc(C)cc(C)n3n2)c1,.,.,-18.1,-2.4,.
Cc1ccc(NC(=S)NCCO)c(C)c1,0.8%,-43.2%,2.0,-1.8,4.2%
Cc1[nH]c2ccccc2c1/C=N\NC(=O)c1ccccc1Cl,.,.,13.4,0.8,.
CCOC(=O)Cc1csc(N/N=C/c2ccc(C(F)(F)F)cc2)n1,3.0%,0.708µM*,7.6,0.9,?
CCOC(=O)C1CCN(CCC(=O)Nc2ccc(C)c(C)c2)CC1,-3.2%,3.1%,-1.0,3.1,-6.7%
Cc1cnn(C(=S)NCc2ccc(Cl)cc2)c1,-1.0%,6.31µM*,16.0,2.1,7.08µM*
Cc1cccc(OCC(=O)NNC(=O)c2ccc3nc[nH]c3c2)c1,.,.,-14.8,7.9,.
Cc1ccc(C(=O)C(C(=O)/C=C/c2ccccc2)=C2SCCCS2)cc1,-10.5%,3.55µM*,9.6,-0.9,14.1µM*
C/C(=N\NC(=O)c1cc(Br)ccc1O)c1ccccn1,2.1%,0.398µM*,-8.6,-3.2,0.282µM*
O=C(O)c1cccc(S(=O)(=O)N2CCC(n3nnc4cc(C(F)(F)F)ccc43)CC2)c1,.,13.2%,-1.7,-6.7,4.6%
O=C(CN(C(=O)CNC(=O)c1cccs1)c1ccc(F)cc1)NC1CCCCC1,-14.2%,-12.7%,-0.3,1.4,4.0%
Cc1ccc(C(=O)N2CCN(c3cccc(C)c3C)CC2)cc1S(=O)(=O)N1CCOCC1,.,.,-1.3,-5.0,.
O=C(CSc1nncn1-c1ccccc1)Nc1cc(F)ccc1F,4.3%,19.1%,8.7,3.0,16.3%
CC(C)[C@H](NC(=O)[C@@H](Cc1c[nH]c2ccccc12)NC(=O)[C@H](Cc1ccc(O)cc1)NC(=O)[C@@H](N)CC(=O)O)C(=O)N[C@H](Cc1c[nH]c2ccccc12)C(=O)N[C@H](Cc1c[nH]c2ccccc12)C(=O)N[C@@H](CCCCN)C(N)=O,.,25.6%,.,.,4.2%
